Structures can show the parent of a compound that is named as a salt.
Test system: Drosophila S2 cl14 SmoIP sensor cells
Experiment: normalized SmoIP GFP fluorescence (untreated unstimulated = 0%, untreated Hh-stimulated = 100%); higher = more Smo activation sensor fluorescence
Conditions: compound concentration: 2 uM, 24 h
[1] = stimulation: Hh conditioned medium (+Hh)
[2] = stimulation: mock conditioned medium (-Hh)
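Note: flow cytometry read-out as median GFP intensity of gated cells, compounds added 30 min before Hh-conditioned or mock medium, mock-treated cells serving as unstimulated baseline.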

Structure (SMILES)	normalized SmoIP GFP fluorescence [1]	normalized SmoIP GFP fluorescence [2]
Cc1cc(-c2ncc(CC(=O)Nc3ccc(-c4cnccn4)cn3)cc2C)ccn1	130%	-1.23%
CN(C)CC/C=C1/c2ccccc2Sc2ccc(Cl)cc21 [Chlorprothixene]	106%	-0.378%
CN1C2CCC1CC(OC(=O)C(O)c1ccccc1)C2 (stereo unspecified) [homatropine-bromide]	102%	-4.81%
Cc1ccc(=O)n(-c2ccccc2)c1 [pirfenidone]	107%	-3.16%
CC(C)C1CCC(C(=O)N[C@H](Cc2ccccc2)C(=O)O)CC1 (stereo partly specified) [Nateglinide(Starlix)]	110%	-4.71%
O=C(O)Cn1nnc(-c2cc(N3CCC(Oc4cc(F)ccc4Br)CC3)no2)n1	80.4%	13.3%
CN(C)Cc1c(C(=O)NCCOc2ccc(C(=O)NO)cc2)oc2ccccc12	211%	35.2%
Cn1nnc2c(C(N)=O)ncn2c1=O [Methazolastone]	110%	3.18%
CCCc1cc(C)[nH]c(=O)c1CNC(=O)c1cc(-c2ccc(N3CCN(C(C)C)CC3)nc2)cc2c1cnn2C(C)C	116%	5.7%
COc1cc(-c2ncn(/C=C\C(=O)OC(C)C)n2)cc(C(F)(F)F)c1	98.3%	-0.889%
O=c1ncccn1[C@@H]1O[C@H](CO)[C@@H](O)[C@H]1O [zebularine]	108%	-3.16%
CN(C)C1CCN(C(=O)c2ccc(NC(=O)Nc3ccc(-c4nc(N5CCOCC5)nc(N5CCOCC5)n4)cc3)cc2)CC1	53%	-21.4%
CC(C)C[C@H](NC(=O)[C@H](CCc1ccccc1)NC(=O)CN1CCOCC1)C(=O)N[C@@H](Cc1ccccc1)C(=O)N[C@@H](CC(C)C)C(=O)[C@@]1(C)CO1 [carfilzomib-pr-171]	80.7%	5.7%
Cc1ccc(Nc2nccc(N(C)c3ccc4c(C)n(C)nc4c3)n2)cc1S(N)(=O)=O [Pazopanib-Hydrochloride]	117%	-4.53%
C/C(=C\C(=O)Nc1ccccc1C(=O)O)c1ccc2ccccc2c1	109%	-2.42%
NCCc1c[nH]cn1 [histamine-2hcl]	104%	1.21%
C#CCN[C@@H]1CCc2ccccc21 [rasagiline-mesylate]	120%	-13.4%
Cc1cc(Nc2cc(CN3CCOCC3)c3nc(C)c(Cc4ccc(Cl)cc4F)n3n2)n[nH]1	109%	-5.53%
Cc1cc(C)c2c(c1)[C@@H](N(Cc1cc(C(F)(F)F)cc(C(F)(F)F)c1)c1nnn(C)n1)CCCN2CC1CCC(C(=O)O)CC1 (stereo partly specified)	105%	-5.15%
CC(C)n1nc(-c2cc3cc(O)ccc3[nH]2)c2c(N)ncnc21	117%	-12.7%
CNC(=O)c1ccc(C)c(-n2c(C)cc(OCc3ccc(F)cc3F)c(Br)c2=O)c1	130%	-8.41%
NC(N)=N/N=C/c1c(Cl)cccc1Cl [guanabenz-wy-8678-acetate]	112%	-4.7%
CN(C)CCOc1ccc(-c2nc(-c3ccncc3)c(-c3ccc4c(c3)CC/C4=N\O)[nH]2)cc1	114%	4.48%
CCS(=O)(=O)N1CC(CC#N)(n2cc(-c3ncnc4[nH]ccc34)cn2)C1	110%	-0.775%
Cc1ccc(C(=O)NCCCCCC(=O)Nc2ccccc2N)cc1 [rg2833-rgfp109]	101%	-3.05%

Structure (SMILES)	normalized SmoIP GFP fluorescence [1]	normalized SmoIP GFP fluorescence [2]
CN1CCN(c2ccc3nc(-c4c(N)c5c(F)cccc5[nH]c4=O)[nH]c3c2)CC1	63.2%	69.1%
Oc1cc(O)cc(/C=C/c2ccc(O)c(O)c2)c1 [piceatannol]	114%	-2.08%
NC(=O)N1CCC(CC(=O)N2CCC(C3c4ncc(Br)cc4CCc4cc(Cl)cc(Br)c43)CC2)CC1 (stereo unspecified)	127%	10.1%
CCc1ccc(OCc2ccccc2C(=O)Nc2ccc3nc(C)cc(N)c3c2)cc1	164%	14.4%
COc1ccc(COc2cc3oc(=O)c4cc(C(C)O)ccc4c3cc2OC)cc1 (stereo unspecified) [Palomid-529-P529]	134%	-15.8%
CCCC(=O)OCOC(=O)C1=C(C)NC(C)=C(C(=O)OC)C1c1cccc(Cl)c1Cl (stereo unspecified) [cleviprex-clevidipine]	119%	-12.9%
CS(=O)(=O)c1cccc(CNc2nc(Nc3ccc4c(c3)CCC(=O)N4)ncc2C(F)(F)F)c1	209%	71.5%
N[C@@H](CC(=O)N1CCn2c(nnc2C(F)(F)F)C1)Cc1cc(F)c(F)cc1F [Sitagliptin]	103%	-1.74%
CN1CCC(=C2c3ccccc3CCc3cccnc32)CC1 [azatadine-dimaleate]	114%	4.79%
Cc1cc(C)nc(NS(=O)(=O)c2ccc(NC(=S)NC(=O)COc3ccc(Br)cc3Cl)cc2)n1	105%	-4.81%
Cn1cc(CNCC2CCN(c3ncc(C(=O)NO)cn3)CC2)c2ccccc21	268%	60.6%
CCn1c(-c2nonc2N)nc2c(C#CC(C)(C)O)ncc(OC[C@H]3CCCNC3)c21	98.8%	-8.56%
CN1CC2c3ccccc3Oc3ccc(Cl)cc3C2C1 (stereo unspecified) [Asenapine]	115%	4.58%
Cc1ccc(S(=O)(=O)c2ccc([N+](=O)[O-])o2)cc1	144%	21.3%
Oc1ccc(-c2nc(-c3ccc(F)cc3)c(-c3ccncc3)[nH]2)cc1	99.3%	-1.34%
CCOc1ccc(Cc2cc([C@@H]3O[C@H](CO)[C@@H](O)[C@H](O)[C@H]3O)ccc2Cl)cc1 [Dapagliflozin]	75.9%	1.57%
C=CCn1c(=O)c2cnc(Nc3ccc(N4CCN(C)CC4)cc3)nc2n1-c1cccc(C(C)(C)O)n1	58.7%	-13.9%
O=C(Nc1ccccc1)N1CCN(c2nc(-c3ccccc3)ns2)CC1	104%	-0.889%
Nc1nc(N)c2nc(-c3cccc(O)c3)cnc2n1	108%	-4.7%
CCOC(=O)[C@H](CCc1ccccc1)N[C@@H](C)C(=O)N1Cc2cc(OC)c(OC)cc2C[C@H]1C(=O)O [moexipril-hydrochloride]	126%	3.4%
C[C@H](Cn1cnc2c(N)ncnc21)OCP(=O)(O)O [Tenofovir]	104%	-4.47%
O=C1NC(=O)/C(=C/c2ccc(-c3ccc(F)cc3O)o2)S1	99.3%	0.588%
CC(C)(C)C#Cc1cc(N(C(=O)[C@H]2CC[C@H](C)CC2)[C@H]2CC[C@H](O)CC2)c(C(=O)O)s1	118%	10.4%
COc1ccc(-c2nc3ccc(C4=NNC(=O)CC4C)cc3[nH]2)cc1 (stereo unspecified) [Pimobendan(Vetmedin)]	104%	4.8%
CCCCCCCCCCCC1=C(O)C(=O)C=C(O)C1=O [embelin]	108%	-2.08%

Structure (SMILES)	normalized SmoIP GFP fluorescence [1]	normalized SmoIP GFP fluorescence [2]
CC(=O)Oc1ccccc1C(=O)O [aspirin-acetylsalicylic-acid]	101%	-6.51%
CNC(=O)c1ccccc1Sc1ccc2c(/C=C/c3ccccn3)n[nH]c2c1 [Axitinib]	142%	28.7%
CC(=O)OCC[N+](C)(C)C [Acetylcholine-chloride]	104%	-16.8%
CN(C)C/C=C/C(=O)Nc1cc2c(Nc3ccc(F)c(Cl)c3)ncnc2cc1O[C@H]1CCOC1	121%	7.92%
CC(C)(Oc1ccc(C2CC2(Cl)Cl)cc1)C(=O)O (stereo unspecified) [ciprofibrate]	108%	-5.35%
OCCn1cc(-c2cnc3nnn(Cc4ccc5ncccc5c4)c3n2)cn1	110%	1.03%
CCc1c2c(nc3ccc(O)cc13)-c1cc3c(c(=O)n1C2)COC(=O)[C@]3(O)CC	95.2%	5.3%
O=C(NC[C@H]1CN(c2ccc(N3CCOCC3=O)cc2)C(=O)O1)c1ccc(Cl)s1 [Rivaroxaban]	103%	-1.34%
CCOc1cc([C@@H](CS(C)(=O)=O)N2C(=O)c3cccc(NC(C)=O)c3C2=O)ccc1OC	142%	-14.5%
COc1cc2c(cc1Cc1cccc(Cl)c1F)c(=O)c(C(=O)O)cn2[C@H](CO)C(C)C [Elvitegravir]	143%	-9.22%
COc1cc(N2CCC(N3CCN(C)CC3)CC2)ccc1Nc1ncc(Cl)c(Nc2ccccc2S(=O)(=O)C(C)C)n1	109%	10.2%
Cc1cnc(Nc2ccc(N3CCN(C)CC3)cc2)nc1Nc1cccc(S(=O)(=O)NC(C)(C)C)c1	159%	-5.35%
O=C1NC(=O)/C(=C/c2cccc(C(F)(F)F)c2)S1	107%	-9.04%
CN(C)C(=O)Nc1cccc(-c2ccc(N(C)C)cc2)c1 [atglistatin]	130%	18.1%
CC(=O)Oc1cc2c(s1)CCN(C(C(=O)C1CC1)c1ccccc1F)C2 (stereo unspecified) [Prasugrel]	107%	-2.42%
Cc1onc(-c2ccccc2)c1-c1ccc(S(N)(=O)=O)cc1 [valdecoxib]	104%	-5.49%
COC1=C2C[C@@H](C)C[C@H](OC)[C@H](O)[C@@H](C)/C=C(\C)[C@H](OC(N)=O)[C@@H](OC)/C=C\C=C(/C)C(=O)NC(=CC1=O)C2=O [geldanamycin]	209%	46.6%
CC(C)(C)OC(=O)N[C@H]1CCCCC/C=C\[C@@H]2C[C@@]2(C(=O)NS(=O)(=O)C2CC2)NC(=O)[C@@H]2C[C@@H](OC(=O)N3Cc4cccc(F)c4C3)CN2C1=O [Danoprevir]	111%	13%
COc1cc2c(N3CCN(C(=O)Nc4ccc(OC(C)C)cc4)CC3)ncnc2cc1OCCCN1CCCCC1 [Tandutinib-(MLN518)]	99.7%	1.89%
COc1cccc(Nc2c(C(N)=O)cnc3c(C)cc(S(=O)(=O)c4cccc(C(=O)N(C)C)c4)cc23)c1	111%	-16.1%
COc1ccc(CC(C)NCC(O)c2ccc(O)c(NC=O)c2)cc1 (stereo unspecified) [formoterol-hemifumarate]	129%	-8.77%
CC(=O)N1CCN(c2ccc(OCC3COC(Cn4ccnc4)(c4ccc(Cl)cc4Cl)O3)cc2)CC1 (stereo unspecified) [Ketoconazole]	109%	2.64%
O=C(CCCCCCNC(=O)c1cnc(N(c2ccccc2)c2ccccc2)nc1)NO [rocilinostat-acy-1215]	114%	6.2%

Reference: the supplement of paper PMC5662767
